Compound activity (PubChem BioAssay)
Only some compounds are listed: those with a hit (about 0.59% of all), similar ones and a draw of the others.
Mtb hypoxia inh: Mtb hypoxia fluorescent reporter inhibition | actives 0.1% (n = 300,000) | M. tuberculosis hypoxia-regulated fluorescent reporter, fluorescence | fluorescence inhibition, % (no concentration beside the values); in the data active = fluorescence inhibition mostly above about 23%, no sharp cut-off; inactive = mostly below about 17%
Mtb betalactam: beta-lactam sensitization of Mtb H37Rv; inhibition, % at 25 µM; AID 434955; actives 0.27% (n = 330,000); M. tuberculosis H37Rv growth with meropenem, percent inhibition; call rule not given here;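 also: growth measured after seven days incubation then overnight dye step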
Rv3671c protease: Rv3671c (M. tuberculosis) protease inhibition. AID 2606. actives 0.048% (n = 320,000). inhibition, % at 5.96 µM. P9WHR9; in the data active = inhibition above about 38%;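 also: extracellular domain of Rv3671c used as enzyme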
Mtb UGM inh: inhibitors of M. tuberculosis UDP-galactopyranose mutase. actives 0.06% (n = 320,000). inhibition, % at 10 µM. purified UGM, fluorescence polarization probe displacement; in the data active = inhibition above about 10%, passing the limit was not always enough
Target sequence (P9WIQ1 whole entry, looked up): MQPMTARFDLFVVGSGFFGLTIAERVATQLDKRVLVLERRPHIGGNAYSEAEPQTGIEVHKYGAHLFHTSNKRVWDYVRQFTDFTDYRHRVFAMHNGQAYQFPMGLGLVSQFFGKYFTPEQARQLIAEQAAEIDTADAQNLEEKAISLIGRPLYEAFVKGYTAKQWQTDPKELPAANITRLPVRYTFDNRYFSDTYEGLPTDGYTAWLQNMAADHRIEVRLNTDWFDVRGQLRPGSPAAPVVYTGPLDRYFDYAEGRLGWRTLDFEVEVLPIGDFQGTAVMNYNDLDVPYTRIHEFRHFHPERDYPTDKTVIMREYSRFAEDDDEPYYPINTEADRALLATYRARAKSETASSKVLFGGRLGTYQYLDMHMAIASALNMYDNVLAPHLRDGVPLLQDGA
DUSP3 inh: inhibitors of human VHR1 phosphatase (DUSP3); P51452; recombinant VHR phosphatase, pNPP absorbance; inhibition, % at 13.3 µM; actives 0.52% (n = 290,000); AID 1654; in the data active = inhibition above about 50%
Numbers stand for hits; 0 = inactive; - = not tested or not shown.

SMILES | Mtb hypoxia inh | Mtb betalactam | Rv3671c protease | Mtb UGM inh | DUSP3 inh
O=C(CSc1nc2ccc(NC(=O)c3ccccc3C(=O)O)cc2s1)Nc1c(Cl)cccc1Cl | 0 | 0 | 0 | 0 | 0
COc1ccc(CNC(=O)C(CCSC)NS(=O)(=O)c2ccccc2F)cc1 (stereo unspecified) | 0 | 0 | 0 | 0 | 0
O=C(Cc1ccccc1[N+](=O)[O-])NNC(=O)Nc1ccc2c(c1)OCO2 | 0 | 0 | 0 | 0 | 50
CCC(C)[C@H](NC(=O)N1CC(=O)Nc2ccccc21)C(=O)Nc1nccs1 (stereo partly specified) | 0 | 0 | 0 | 0 | 52
Cc1c(C(=O)N2CCCC2)oc2c1-c1nn(CC(=O)NCCCN3CCCCC3C)cc1CC2 (stereo unspecified) | 0 | 0 | 0 | 0 | 56
COc1ccccc1C1CC(c2ccc(NS(C)(=O)=O)cc2)=NN1S(=O)(=O)c1ccccc1 (stereo unspecified) | 0 | 0 | 0 | 0 | 0
COCC(C)NC(=O)c1cc(-c2ccccc2OC)on1 (stereo unspecified) | 0 | 0 | 0 | 0 | 0
CCC(=NNC(=O)C1CCCC1)c1ccc(Br)cc1 | 0 | - | - | - | -
COc1ccccc1-c1coc2c(CN3CCC(C)CC3)c(O)ccc2c1=O | - | 0 | 0 | 0 | 57
COc1cc(C(=O)N/C(=C\c2cn(C)c3ccccc23)C(=O)NCCCN2CCOCC2)cc(OC)c1OC | 0 | 0 | 0 | 0 | 0
NS(=O)(=O)c1ccc(CNS(=O)(=O)c2ccc(Cl)nc2)cc1 | 0 | 0 | 0 | 0 | 0
COC(=O)c1nc(N)sc1C(C)C | 0 | 0 | 0 | 0 | 53
CCOc1ccc(CCNC(=O)c2cc([N+](=O)[O-])ccc2N2CCOCC2)cc1OCC | 0 | 0 | 0 | 0 | 50
CC(=O)NC12CC3CC(C1)CC(C(=O)Nc1nccs1)(C3)C2 | - | 0 | 0 | 0 | 0
CCSCc1nnc(SCC(=O)Nc2ccc(OC)cc2)n1C | 0 | 0 | 0 | 0 | 57
CC(=O)N1CSCC1C(=O)N1CCN(c2ccc(N3CCOCC3)nn2)CC1 (stereo unspecified) | 0 | 0 | 0 | 0 | 0
CCOc1ccc(/C(CCC(=O)O)=N/NC(=O)c2cccc(S(=O)(=O)Nc3ccccc3OC)c2)cc1 | - | 0 | 0 | 11 | -
O=C(NCc1ccccc1Cl)/C(=C\c1cccnc1)NC(=O)c1ccccc1 | 0 | 0 | 0 | 0 | 58
CCCc1cc(=O)oc2c(C)c(OCC(=O)NCCCN3CCOCC3)ccc12 | 0 | 0 | 0 | 0 | 53
O=C(CCC1CCCN(C(=O)c2ccccc2Cl)C1)N1CCN(c2ccccn2)CC1 (stereo unspecified) | 0 | 0 | 0 | 0 | 52.3
COc1ccc(COC(=O)NNC(=O)c2ccc(OC)cc2)cc1 | 0 | 0 | 0 | 0 | 0
COc1cc(/C=N/NC(=O)c2cc3ccccc3[nH]2)ccc1O | - | 0 | 0 | 0 | 57
Cc1cc(Cl)c2oc(C(=O)N(CCO)Cc3ccccc3)c(C)c2c1 | 0 | 0 | 0 | 0 | 0
COc1ccc(/C=C(\NC(=O)c2cccs2)C(=O)NC(C)(C)C)cc1OC | 0 | 0 | 0 | 0 | 53.0
CCCCc1nnc(NC(=O)CSCc2cc(=O)n3c(C)csc3n2)s1 | 0 | 0 | 0 | 0 | 0
SMILES | Mtb hypoxia inh | Mtb betalactam | Rv3671c protease | Mtb UGM inh | DUSP3 inh
O=S(=O)(c1ccccc1)N1N=C(c2ccccc2)CC1c1ccccc1F (stereo unspecified) | 0 | 0 | 0 | 0 | 53
O=[N+]([O-])c1ccn(-c2nc(-c3cccs3)cc(C(F)(F)F)n2)n1 | 0 | 0 | 0 | 0 | 54
Cc1cc(C)c(NC(=O)COC(=O)c2cccc3c2C(=O)c2ccccc2C3=O)c(C)c1 | 0 | 0 | 0 | 0 | 0
O=C(CCl)N(c1ccc(Cl)cc1)c1c[nH]c2ccccc12 | 36 | 0 | 0 | 0 | 0
CCc1ccc(CNC(=O)Cc2ccc(NC(=O)C3=C(C)OCCS3)cc2)cc1 | - | 0 | 0 | 0 | 51
O=C1NN(c2cccc(Br)c2)C(=O)/C1=C\c1ccc(O)cc1 | - | 0 | 0 | 0 | 53
CN1CCN(S(=O)(=O)c2cccc(C(=O)Nc3sc4c(c3C(N)=O)CCCC4)c2)CC1 | - | 0 | 0 | 0 | 0
COCCNS(=O)(=O)c1ccc(-c2ccc(C)cc2)cc1 | 77 | - | 0 | 0 | 0
O=C(CCl)N(c1ccccc1)c1c[nH]c2ccccc12 | - | 0 | 0 | 0 | 0
COc1ccc(/C=N/NC(=O)c2cccs2)c2ccccc12 | - | 0 | 0 | 0 | -
CCCN1CCN(C(=S)Nc2ccc([N+](=O)[O-])cc2)CC1 | 0 | 0 | 0 | 0 | 0
COc1ccccc1C(=O)N/C(=C\c1cn(C)c2ccccc12)C(=O)NCCCN1CCOCC1 | 0 | 0 | 0 | 0 | 57
Oc1ccc(N2CCN(CC(O)c3ccccc3)CC2)cc1 (stereo unspecified) | 0 | 0 | 0 | 0 | 50
c1ccc(-c2nc3nonc3c3nc4ccccc4n23)cc1 | 0 | 0 | 0 | 0 | 0
NC(=O)c1cc(NC(=O)COC(=O)CCCN2C(=O)c3cccc4cccc(c34)C2=O)cc(C(N)=O)c1 | 0 | 0 | 0 | 0 | -
COc1cc(C(=O)NC2CCN(Cc3nnnn3Cc3ccc(F)cc3)CC2)cc(OC)c1OC | 0 | 0 | 0 | 0 | 0
